IDE exosite FP: exo-site inhibitors of human insulin-degrading enzyme | P14735 | purified IDE, FL-6b probe fluorescence polarization; active compounds read low | z-score at 20 µM | actives 6.3% (n = 17,000) | AID 1259349;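 active means z-score of -3 or lower, meaning strong loss of probe binding signal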;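 further: His-tagged human IDE residues 42-1019 made in E. coli with 30 nM FL-6b probe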
Target sequence (P14735 42-1019 limits assumed): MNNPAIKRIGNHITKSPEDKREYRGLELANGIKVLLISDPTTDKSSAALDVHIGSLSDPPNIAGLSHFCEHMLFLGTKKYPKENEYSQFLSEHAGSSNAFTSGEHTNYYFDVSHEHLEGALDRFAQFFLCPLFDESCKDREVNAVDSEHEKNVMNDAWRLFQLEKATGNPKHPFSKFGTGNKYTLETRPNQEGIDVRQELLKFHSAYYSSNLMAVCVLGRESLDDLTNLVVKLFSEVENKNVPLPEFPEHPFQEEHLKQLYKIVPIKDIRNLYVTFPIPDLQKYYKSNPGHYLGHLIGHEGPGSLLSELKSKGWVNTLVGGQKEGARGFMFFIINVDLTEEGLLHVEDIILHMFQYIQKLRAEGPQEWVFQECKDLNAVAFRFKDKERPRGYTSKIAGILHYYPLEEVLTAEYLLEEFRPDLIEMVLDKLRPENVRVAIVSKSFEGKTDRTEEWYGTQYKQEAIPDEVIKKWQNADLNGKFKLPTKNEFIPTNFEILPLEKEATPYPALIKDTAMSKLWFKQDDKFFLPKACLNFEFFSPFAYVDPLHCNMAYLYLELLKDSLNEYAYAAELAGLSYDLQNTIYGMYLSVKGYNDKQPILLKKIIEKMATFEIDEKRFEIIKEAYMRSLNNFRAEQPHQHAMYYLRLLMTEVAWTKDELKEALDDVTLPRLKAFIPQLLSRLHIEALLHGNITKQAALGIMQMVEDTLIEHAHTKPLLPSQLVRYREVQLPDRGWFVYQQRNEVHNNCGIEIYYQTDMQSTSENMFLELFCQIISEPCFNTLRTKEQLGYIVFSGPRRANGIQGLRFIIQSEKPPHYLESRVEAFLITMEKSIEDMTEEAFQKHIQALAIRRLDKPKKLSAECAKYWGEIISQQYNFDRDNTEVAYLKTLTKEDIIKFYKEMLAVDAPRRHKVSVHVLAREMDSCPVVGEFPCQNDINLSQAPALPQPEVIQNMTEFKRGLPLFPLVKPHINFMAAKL
Numbers stand for hits; . = inactive; ! = not active in a repeat. This is one part of a sample in which hits are shown more often than they occur.

SMILES	IDE exosite FP
CC(C)CC#Cc1ccc([C@H]2[C@H](CO)N3C(=O)CN(C(=O)Cc4cccnc4)C[C@@H]23)cc1	.
COCC#Cc1ccc([C@H]2[C@H](CO)N3C(=O)CN(C(=O)Nc4cc(F)ccc4F)C[C@@H]23)cc1	.
COCC(=O)N1[C@H](C#N)[C@H](c2ccccc2-c2cccc(C)c2)[C@@H]1CO	.
CCCC#Cc1ccc([C@H]2[C@H]3CN(C(=O)c4ccccn4)CC(=O)N3[C@H]2CO)cc1	.
CC(C)NC(=O)N1CCCCN2[C@H](CO)[C@H](c3ccc(C4=CCCC4)cc3)[C@@H]2C1	.
CC(C)C#Cc1ccc([C@@H]2[C@H](CO)N3CCCCN(C(=O)NC(C)C)C[C@@H]23)cc1	.
CCC(=O)N1CC(=O)N2[C@@H](CO)[C@H](c3ccc(C#CCc4ccccc4)cc3)[C@@H]2C1	-3.78
O=C(c1ccc2c(c1)OCO2)N1CC(=O)N2[C@H](CO)[C@@H](c3ccc(C#CCC4CCCC4)cc3)[C@H]2C1	.
C[C@H]1CN([C@@H](C)CO)C(=O)c2ccccc2-c2ccccc2CO[C@@H]1CN(C)C(=O)Nc1ccnc(N2CCOCC2)c1	.
N#C[C@@H]1[C@@H](c2ccccc2C2=CCCCC2)[C@H](CO)N1C(=O)C1CCOCC1	.
CN(C)C(=O)c1cccc(-c2ccc(C3[C@H]4CNC[C@@H]3N4C(=O)NC3CCCC3)cc2)c1 (stereo partly drawn)	.
CCC(=O)Nc1ccc2c(c1)C(=O)N(C)C[C@@H](OC)[C@@H](C)CN(Cc1nccs1)[C@@H](C)CO2	.
O=C(c1ccncc1)N1CC(=O)N2[C@H](C1)[C@@H](c1ccc(-c3ccccc3)cc1)[C@@H]2CO	-6.8
COC(=O)C[C@H]1CC[C@H](N)[C@@H](CO)O1	.
O=C(c1ccccn1)N1C[C@@H]2N[C@H](C1)C2c1ccc(-c2ccccc2F)cc1 (stereo partly drawn)	-5.84!
Cc1ccccc1-c1ccc(C2[C@@H]3CN(C(=O)Nc4cccc(F)c4)C[C@H]2N3)cc1 (stereo partly drawn)	-6.41
COc1ccc(-c2ccc([C@H]3[C@H](CO)N4C(=O)CN(C(=O)C5CCOCC5)C[C@@H]34)cc2)cc1	.
O=C(c1cccc(F)c1)N1CCCCN2[C@H](CO)[C@H](c3ccc(-c4cccnc4)cc3)[C@@H]2C1	.
COCC(=O)N1[C@H](C#N)[C@@H](c2ccccc2-c2ccccc2F)[C@@H]1CO	.
COc1cccc(-c2ccc([C@H]3[C@@H](CO)N4C(=O)CN(C(=O)C5CCOCC5)C[C@@H]34)cc2)c1	-4.45
O=C(C[C@H]1CC[C@@H](NC(=O)Nc2ccc(C(F)(F)F)cc2)[C@@H](CO)O1)NCc1cccc(F)c1	.
Cc1ccccc1S(=O)(=O)N1CCCCN2[C@H](CO)[C@@H](c3ccc(-c4cccnc4)cc3)[C@@H]2C1	-11.6
O=C(c1ccccc1F)N1CC(=O)N2[C@H](CO)[C@H](c3ccc(C#Cc4ccccc4)cc3)[C@H]2C1	.
Fc1cccc(-c2ccc(C3[C@@H]4CN(Cc5cccnc5)C[C@H]3N4)cc2)c1 (stereo partly drawn)	.
COCC(=O)Nc1ccc2c(c1)C(=O)N(C)[C@H]1CC[C@H](CC(=O)N3CCc4ccccc4C3)O[C@H]1CO2	.
SMILES	IDE exosite FP
CCC(=O)N(C)C[C@@H]1[C@@H](c2ccc(C3=CCCCC3)cc2)[C@H](CO)N1C(C)=O	.
C[C@@H]1CN([C@@H](C)CO)C(=O)Cc2cc(NC(=O)Nc3ccc(F)cc3)ccc2O[C@H]1CN(C)S(C)(=O)=O	.
O=C(c1ccccn1)N1CC(=O)N2[C@H](CO)[C@H](c3ccc(C#Cc4ccccc4)cc3)[C@@H]2C1	-5.8
C[C@@H]1CN([C@@H](C)CO)C(=O)c2cc(NS(C)(=O)=O)ccc2O[C@@H](C)CCCCO[C@@H]1CN(C)C(=O)Cc1ccccc1	.
CCCC#Cc1ccc([C@@H]2[C@H]3CN(S(=O)(=O)CC)CCCCN3[C@H]2CO)cc1	.
O=C(NC1CCCC1)N1CCCCN2[C@H](CO)[C@H](c3ccc(-c4cncnc4)cc3)[C@@H]2C1	.
O=C(Nc1ccc2c(c1)[C@@H]1C[C@H](CC(=O)N3CCCCC3)O[C@H](CO)[C@@H]1O2)NC1CCCCC1	.
N#C[C@@H]1[C@@H](c2ccccc2C2=CCCCC2)[C@H](CO)N1C(=O)CN1CCOCC1	.
COc1ccccc1C#Cc1ccc([C@H]2[C@@H](CO)N3CCCCN(C(=O)C4CCC4)C[C@@H]23)cc1	-7.6
O=C(Nc1ccccc1F)N1CC(=O)N2[C@H](CO)[C@H](c3ccc(-c4ccccc4)cc3)[C@@H]2C1	.
CCCC#Cc1ccc([C@H]2[C@H](CO)N3CCCCN(C(=O)NC4CCCC4)C[C@@H]23)cc1	-8.2
Cc1ccccc1S(=O)(=O)N1CC(=O)N2[C@H](C1)[C@H](c1ccc(C#CCC(C)C)cc1)[C@@H]2CO	.
Cc1ccc(-c2ccc([C@@H]3[C@@H](CO)N4C(=O)CN(C(=O)c5ccncc5)C[C@@H]34)cc2)cc1	.
O=C(c1ccccn1)N1C[C@@H]2[C@H](c3ccccc31)[C@@H](CO)N2C(=O)C1CCCCC1	.
C[C@H]1CCCCO[C@H](CN(C)S(=O)(=O)c2cn(C)cn2)[C@@H](C)CN([C@@H](C)CO)C(=O)c2cc(N(C)C)ccc2O1	.
CC(C)CN(C[C@@H]1[C@@H](c2ccccc2)[C@H](CO)N1C(=O)C1CCC1)C(=O)C1CC1	.
N#C[C@@H]1[C@@H](c2ccc(/C=C/c3ccccc3)cc2)[C@@H](CO)N1C(=O)Cc1ccccn1	-9.5
O=C(CN1CCOCC1)N1CCCCN2[C@H](C1)[C@H](c1ccc(-c3ccccc3)cc1)[C@@H]2CO	.
CCCNC(=O)N1[C@H](CO)[C@@H](c2ccc(C3=CCCC3)cc2)[C@@H]1CN(C)C(C)=O	.
COc1cccc(-c2ccc([C@H]3[C@H](C#N)N(C(=O)Cc4ccncc4)[C@H]3CO)cc2)c1	.
COc1cccc(-c2ccccc2[C@@H]2[C@@H](C#N)N(C(=O)Cc3ccccc3)[C@H]2CO)c1	.
COc1ccccc1C#Cc1ccc([C@H]2[C@H]3CN(C(=O)C4CCC4)CCCCN3[C@H]2CO)cc1	-18
C[C@@H]1CCCCO[C@@H](CN(C)C(=O)Nc2ccc(C(F)(F)F)cc2)[C@H](C)CN([C@@H](C)CO)C(=O)c2cc(NS(=O)(=O)c3cn(C)cn3)ccc2O1	.
CCCNC(=O)N1[C@H](CO)[C@H](c2ccccc2)[C@@H]1CNC(=O)C1CCCCC1	.
OC[C@@H]1[C@H](c2ccc(-c3ccccc3F)cc2)[C@@H]2CN(Cc3ccncc3)CCCCN12	.
SMILES	IDE exosite FP
CO[C@H]1CN(C)C(=O)c2cc(NC(=O)Nc3cc(F)ccc3F)ccc2OC[C@@H](C)NC[C@@H]1C	.
C[C@@H]1CCCCO[C@H](CN(C)C(=O)Cc2ccccc2)[C@H](C)CN([C@H](C)CO)C(=O)c2cc(NS(C)(=O)=O)ccc2O1	.
N#C[C@H]1[C@H](c2ccc(-c3ccccc3)cc2)[C@H](CO)N1C(=O)Cc1ccncc1	.
CC(C)NC(=O)N1CCCCN2[C@H](C1)[C@H](c1ccc(Br)cc1)[C@@H]2CO	.
COc1cccc(-c2ccc([C@H]3[C@H]4CN(C(=O)c5ccc(F)cc5)CCCCN4[C@H]3CO)cc2)c1	.
CCCC#Cc1ccc([C@H]2[C@@H](CO)N3C(=O)CN(C(=O)c4ccccc4)C[C@H]23)cc1	.
CC(C)C#Cc1ccc([C@H]2[C@H]3CN(Cc4ccccn4)CCCCN3[C@H]2CO)cc1	.
CC(C)C#Cc1ccc([C@@H]2[C@H](CO)N3C(=O)CN(C(=O)c4ccccn4)C[C@@H]23)cc1	.
